These results are taken from PubChem BioAssay AID720513 (Broad Institute, 2013).

In all, about 2,100 compounds went through this assay and about 480 (23%) were called active. About 5% were inconclusive and are not listed.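 Rule for the calls: active = fitted curve reaches 40% activation at or below the top valid concentration, in every replicate test; inconclusive = replicate tests disagree on the call; inactive = the rest, including activity in the opposite direction.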 Not all results are given here. Results with a measured potency or affinity are listed apart.

A short description of the experiment: activators raising PGC1a acetylation in cells, dose response, cell-based, cherry-picked samples, set 6 (AID 720513).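 Note: cells made to overexpress flag tagged PGC1a plus GCN5 acetyltransferase by viral infection.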 To be noted: U2OS PGC1a acetylation AlphaLISA, overnight, 0 = neutral, -100 = inhibitor control; series mostly up to 19.5 µM. (Alpha assays give light when donor and acceptor beads are brought close together.)
Regarding `CC1CN(C(=O)COC(=O)[C@@H]2CC(O)CN2S(=O)(=O)c2ccc3c(c2)OCCO3)CC(C)O1` (stereo partly specified), the outcome was inactive.

Regarding `CCn1c(C)c(C)c2cc(C(=O)NCCN3CCOCC3)ccc21`, the outcome was inactive.

In the case of `CN1C(C(=O)Nc2ccccn2)=C(O)c2sc(Cl)cc2S1(=O)=O`, the compound was classed as inactive.

With `CO[C@H]1CN(C)C(=O)c2cc(NS(C)(=O)=O)ccc2OC[C@H](C)N(C(=O)NC(C)C)C[C@H]1C`, the compound was called inactive.

As to `C[C@@H]1CN([C@@H](C)CO)S(=O)(=O)c2ccc(C#CC3CCCCC3)cc2O[C@H]1CN(C)Cc1cccnc1`, the call was inactive.

As to `CN1CCN2c3ncccc3Cc3ccccc3[C@@H]2C1`, the compound was classed as inactive.

Regarding `Fc1ccc(/C=C2\CCCC3=C2Nc2ncnn2C3c2ccc(F)cc2)cc1` (stereo unspecified), the compound was called inactive.

Turning to `CC(C)(C)NS(=O)(=O)c1ccc(CCC(=O)N2CCOCC2)cc1`, the compound was classed as inactive.

With `CCC(=O)N[C@H]1CC[C@H](CCNC(=O)Nc2ccc(C(F)(F)F)cc2)O[C@H]1CO`, the call was inactive.

On to `COc1cc(CN2C[C@@H]3N[C@H](C2)C3c2ccc(-c3ccccc3C)cc2)cc(OC)c1` (stereo partly specified), for which the outcome was inactive.

As to `COc1cccc(CN2C[C@@H]3N[C@H](C2)C3c2ccc(-c3ccccc3OC)cc2)c1` (stereo partly specified), the compound was classed as inactive.

On to `CC(C)c1ccc(-c2nnn(CC(=O)N3CCCCC3)n2)cc1`, for which the call was inactive.

Consider `Cc1ccc(S(=O)(=O)N2CCCC2)cc1C(=O)O`, for which the compound was called inactive.

`CN(C)CCCN(C(=O)CCOc1ccccc1)c1nc2ccc(F)cc2s1`: the compound was called inactive.

Regarding `C[C@@H]1CN([C@@H](C)CO)C(=O)c2c(c3ccccc3n2C)-c2ccccc2CO[C@H]1CN(C)S(=O)(=O)c1ccsc1`, the compound was called inactive.

`CC(C)CC#Cc1cnc2c(c1)C(=O)N([C@@H](C)CO)C[C@@H](C)[C@H](CN(C)C(=O)c1ccccc1)O2`: the compound was classed as inactive.

Consider `CC(C)[C@H](C)NC(=O)N(C)C[C@@H]1OCc2ccccc2-c2ccccc2C(=O)N([C@@H](C)CO)C[C@H]1C`, for which the compound was called inactive.

Consider `CC(C)NC(=O)N(C)C[C@H]1Oc2c(NS(=O)(=O)c3cn(C)cn3)cccc2C(=O)N([C@@H](C)CO)C[C@@H]1C`, for which the result was inactive.

For `CCN(C(=O)COC(=O)/C=C/c1cccc(Cl)c1)c1c(N)n(Cc2ccccc2)c(=O)[nH]c1=O`, the call was inactive.

Consider `Clc1ccccc1OCCCCN1CCCC1`, for which the result was inactive.

As to `CO[C@H]1CN(C)C(=O)c2cc(NS(C)(=O)=O)ccc2OC[C@@H](C)N(C(=O)CC2CC2)C[C@H]1C`, the compound was classed as inactive.

As for `CCOC(=O)CSc1nccc(N(C)C)c1C#N`, the call was inactive.

Consider `CC(NCc1cccs1)C(=O)NC1CCCCC1` (stereo unspecified), for which the compound was called inactive.

Consider `O=C(OCc1cnc(Cl)s1)c1cccs1`, for which the compound was called inactive.

Regarding `CO[C@@H]1CN(C)C(=O)c2ccc(NC(=O)c3ccc(Oc4ccccc4)cc3)cc2OC[C@@H](C)N(C(C)=O)C[C@H]1C`, the call was inactive.

On to `COc1ccc(S(=O)(=O)N(C)C[C@H]2Oc3ccc(NC(=O)CCN4CCOCC4)cc3C(=O)N([C@@H](C)CO)C[C@@H]2C)cc1`, for which the compound was classed as inactive.

Regarding `CSCC[C@H](NC(=O)c1ccc(Br)o1)c1nnc2ccccn12`, the result was inactive.

As for `O=C(Nc1ccc([N+](=O)[O-])cn1)c1ccc(Br)o1`, the compound was called inactive.

`CC(=O)N(C)C[C@@H]1Oc2cc(-c3ccc(F)cc3)ccc2S(=O)(=O)N([C@H](C)CO)C[C@H]1C`: the compound was classed as inactive.

With `C[C@@H]1CN([C@@H](C)CO)C(=O)c2cccc(NC(=O)C3CCCCC3)c2O[C@@H]1CN(C)CC1CCCCC1`, the compound was classed as inactive.

As for `COc1cc(NC(=O)c2[nH]cnc2C(N)=O)cc(C(=O)Nc2cccc(C(F)(F)F)c2)c1`, the compound was classed as inactive.

Consider `O=C(Nc1cccc(Cl)c1)c1cncn1-c1ccc(F)cc1`, for which the result was inactive.

Take `COc1cnc(-c2ccccn2)nc1Sc1ccc(C)cc1`: the outcome was inactive.

With `CCOC(=O)C1(Cc2cccc(Cl)c2)CCCN(C(=O)c2cccnc2)C1` (stereo unspecified), the result was inactive.

With `C[C@H]1CN([C@@H](C)CO)C(=O)c2cc(-c3cncnc3)cnc2O[C@@H]1CN(C)C(=O)c1cccc(F)c1`, the call was inactive.

As for `C[C@H]1CCCCO[C@@H](CN(C)C(=O)c2ccccc2)[C@@H](C)CN([C@@H](C)CO)C(=O)c2cc(NC(=O)Nc3ccc(F)cc3)ccc2O1`, the outcome was inactive.

For the compound `C[C@H]1CN([C@@H](C)CO)C(=O)c2cc(C#Cc3ccc(F)cc3)cnc2O[C@@H]1CN(C)C(=O)Nc1ccc(F)cc1`, the call was inactive.

On to `C[C@H]1CN([C@@H](C)CO)C(=O)CCCn2nncc2CO[C@@H]1CN(C)C(=O)c1ccc(N2CCN(C)CC2)cc1`, for which the result was inactive.

As for `C[C@@H]1CN([C@@H](C)CO)C(=O)c2cc(NS(C)(=O)=O)ccc2O[C@@H](C)CCCCO[C@H]1CN(C)C(=O)Nc1ccc(F)cc1`, the call was inactive.

As for `C[C@@H]1CN([C@H](C)CO)C(=O)c2cccc(NC(=O)c3nc4ccccc4s3)c2O[C@@H]1CN(C)C(=O)Nc1ccc(F)cc1`, the compound was classed as inactive.

For `CCOC(=O)CN1C(=N)N(c2nc(NC(C)C)nc(OC)n2)CC1=O`, the compound was classed as inactive.

Consider `CC1CCc2sc(C(=O)Nc3nnc(SCc4ccc(F)cc4)s3)cc2C1` (stereo unspecified), for which the compound was called inactive.

For the compound `CCc1ccc(-c2cn3nc(-c4ccccc4)cnc3n2)cc1`, the compound was called inactive.

Turning to `COCC(=O)Nc1ccc2c(c1)OC[C@H](C)N(C(=O)c1ccccc1F)C[C@H](C)[C@H](OC)CN(C)C2=O`, the outcome was inactive.

On to `OC[C@@H]1[C@H](c2ccc(/C=C/c3ccccc3)cc2)[C@H]2CN(CCC(F)(F)F)CCCCN12`, for which the result was inactive.

For `CCCCOc1ccc(CNC(=O)NS(=O)(=O)c2ccc(OCC(C)C)cc2)cc1`, the call was inactive.

Turning to `CC(C)C#Cc1ccc2c(c1)O[C@@H](CN(C)Cc1ccccc1)[C@@H](C)CN([C@@H](C)CO)S2(=O)=O`, the result was inactive.

With `COc1ccc(-c2nc3ccccc3c(=O)o2)cc1OC`, the call was inactive.

On to `COc1ccc(-c2cc(C(=O)O)[nH]n2)cc1OC`, for which the compound was called inactive.

For `Cc1ccc(C(=O)N2CCN(c3ncccn3)CC2)cc1`, the compound was called inactive.

On to `O=C(Nc1ccc(N2CCN(Cc3ccccc3F)CC2)cc1)c1ccc([N+](=O)[O-])o1`, for which the call was inactive.

Take `N#Cc1cc(Oc2cccc3cccnc23)c(-n2nnc3ccccc32)cc1C#N`: the result was inactive.

Take `O=C1CN(S(=O)(=O)Cc2ccccc2)C[C@@H]2[C@@H](c3ccc(C#Cc4cccc(F)c4)cc3)[C@@H](CO)N12`: the compound was called inactive.

Consider `COC(=O)c1ccc(OC)c(OC2CCCC2)c1`, for which the result was inactive.

Take `N#Cc1ccc(-c2ccc([C@@H]3[C@H]4CNC[C@@H]3N4Cc3ccc4c(c3)OCO4)cc2)cc1`: the compound was classed as inactive.

As for `O=C(Cc1cccnc1)N1CC(=O)N2[C@H](CO)[C@@H](c3ccc(C#CC4CCCCC4)cc3)[C@H]2C1`, the result was inactive.

Turning to `CCN(CC)C1CC(=O)N(c2ccc(Br)cc2)C1=O` (stereo unspecified), the compound was classed as inactive.

Consider `COc1cccc(NC(=O)N2CCN(c3cccc(C)c3)C(C)C2)c1` (stereo unspecified), for which the result was inactive.

Turning to `COC(=O)c1cc(C(=O)N2CCN(c3cccc(Cl)c3)CC2)cc([N+](=O)[O-])c1`, the compound was classed as inactive.

In the case of `O=C(c1cc([N+](=O)[O-])ccc1N1CCCC1)N1CCCC1`, the compound was called inactive.

In the case of `COC(=O)[C@]1(Cc2ccccc2)N=C(c2ccc(OCCCO)cc2)O[C@@H]1c1ccccc1`, the compound was classed as inactive.

For `O=C(c1cccc(Cl)c1)N1CCN(c2ccc(N3CCOCC3)nn2)CC1`, the compound was classed as inactive.

`CCN1C(C#N)=C(C#N)N=C(C)CC1(C)C`: the compound was classed as inactive.

On to `CC1(C(=O)Nc2cccc(C#N)c2)CCN1C(=O)CCc1ccccc1` (stereo unspecified), for which the result was inactive.

Turning to `COc1cc(CN2C[C@@H]3N[C@H](C2)C3c2ccc(/C=C/c3ccccc3)cc2)cc(OC)c1` (stereo partly specified), the call was inactive.

In the case of `O=C1C=CCCN1S(=O)(=O)/C=C/c1ccccc1`, the outcome was inactive.

Regarding `CO[C@H]1CN(C)C(=O)c2ccc(NC(=O)Nc3ccccc3F)cc2OC[C@@H](C)NC[C@@H]1C`, the compound was classed as inactive.

As to `CC(=O)N(C1=C(N2CCOCC2)C(=O)c2ccccc2C1=O)c1ccc(C(=O)O)cc1`, the outcome was inactive.

Consider `N#Cc1ccsc1NC(=O)CSc1nnc(NC2CC2)s1`, for which the call was inactive.

Regarding `Cc1cc(C)c(C#N)c(SCC(=O)Nc2nnc(-c3ccccc3)s2)n1`, the compound was classed as inactive.

In the case of `Cc1ccc2nc(C)cc(OCC(=O)O)c2c1`, the call was inactive.

As to `C[C@@H]1CN([C@H](C)CO)C(=O)c2cc(C#CC3CC3)cnc2O[C@H]1CN(C)C(=O)Nc1ccc(F)cc1`, the result was inactive.

For the compound `Cc1[nH]c2ccc(C(C)C)cc2c1CC(=O)O`, the compound was called inactive.

As for `COc1ccc2c(c1)c1nc3ccccc3nc1n2CC(=O)OC(C)C`, the result was inactive.

`CC(C)(C)c1ccc(C(=O)NCCN2CCOCC2)cc1`: the compound was called inactive.

Take `O=C(Nc1ccc(CN2CCOCC2)cc1)c1ccc(F)cc1`: the call was inactive.

With `CC(C)(C)c1ccc(OCCSc2nc3ccccc3n2CC(=O)O)cc1`, the outcome was inactive.

Take `N=c1n(Cc2ccccc2)c2ccccc2n1CC(O)COc1ccc(Cl)cc1Cl` (stereo unspecified): the call was inactive.

For the compound `Cc1nnc(SCC(=O)N2CCC(c3noc4ccc(F)cc34)CC2)s1`, the call was inactive.

`CS(=O)c1nc(-c2ccc(Br)cc2)cc(-c2ccccc2)c1C#N` (stereo unspecified): the outcome was inactive.

Regarding `CN(C)CCCNc1cc(-c2ccccc2)nc2cc(-c3cccc(F)c3)nn12`, the compound was classed as inactive.

For the compound `C=CCn1c(C)cc(C(=O)Cn2ncc(Cl)c(Cl)c2=O)c1C`, the result was inactive.

Consider `Cc1cc(C)c(S(=O)(=O)NCC2CCC(C(=O)NCc3ccc4c(c3)OCO4)CC2)c(C)c1` (stereo unspecified), for which the compound was classed as inactive.

With `Cc1noc(C)c1S(=O)(=O)Nc1ccc2c(c1)C(=O)N([C@H](C)CO)C[C@@H](C)[C@H](CN(C)Cc1ccc(C(F)(F)F)cc1)O2`, the call was inactive.

Turning to `O=c1oc(-c2ccccc2)nc2sc3c(c12)CCC3`, the compound was called inactive.

For the compound `CCOC(=O)c1c(C)n(C)c2cc(Br)c(O)c(O)c12`, the compound was classed as inactive.

Regarding `CCOC(=O)c1c2c(n(C)c1C)C(=O)C(=O)c1ccc(Br)cc1-2`, the compound was called inactive.

As to `O=C(Nc1ccc2c(c1)OCO2)N[C@H]1CC[C@H](CCNC(=O)C2CCC2)O[C@@H]1CO`, the outcome was inactive.

Regarding `CCOC(=O)c1c(NC(=O)/C=C/C(=O)O)sc(C)c1-c1ccc(C(C)(C)C)cc1`, the result was inactive.

`CCOC(=O)c1c(NC(=O)c2c(Br)cnn2CC)sc(C)c1C`: the compound was called inactive.

With `CN1CCc2c(sc3c2c(NCc2ccco2)nc2nnnn23)C1`, the compound was classed as inactive.
